About 79,000 compounds went through this panel and 15% of them were active in at least one assay; those are over-represented in the sample as a whole. Calls of active or inactive are those of the source. No stated cut-off is given here; in the data, active means growth inhibition above about 70%; inactive means the rest.

A short description of the first test: NCI Yeast Anticancer Drug Screen. Data for the mlh1 rad18 strain (AID 175). To be noted: S. cerevisiae mlh1 rad18 strain growth inhibition; at 5.0 µM (retest, dose inferred, filed as 0.5); hits give high values. The method, boiled down: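 Test agents were incubated with a yeast strain of defined genotype (DNA damage repair defect). Inhibition of growth was derived by comparison with vehicle-exposed cultures.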
Consider `CCCc1cc(C(=O)OCC)cc(CCC)c1O`, for which the growth inhibition was 2% (inactive).

Consider `CC(C)[N+]([O-])(CCCNc1c2ccccc2nc2cccc([N+](=O)[O-])c12)C(C)C`, for which the growth inhibition was 92% (active).

Consider `COc1cc2c3c(cccc3c1)C(=O)N(CCN(C)C)C2=O`, for which the growth inhibition was 42% (inactive).

On to `NC(=O)NN=C(CS)CS`, for which the growth inhibition was 5% (inactive).

With `Cc1ccc(NC(=O)/C(Cl)=C(\Cl)C(=O)O)cc1C`, the growth inhibition was 16% (inactive).

Consider `CCN(CC)CC[n+]1ccc2c(C)c3[nH]c4ccc(O)cc4c3c(C)c2c1`, for which the growth inhibition was 7% (inactive).

In the case of `CC(CC(C)(C)[N+](C)(C)C)[N+](C)(C)C` (stereo not drawn), the growth inhibition is 12% (inactive).

As to `COc1ccc(OC)c2cc3ccccc3cc12`, the growth inhibition was 48% (inactive).

On to `Nc1ncncc1C(C1=C(O)COC1=O)C1=C(O)COC1=O`, for which the growth inhibition was 2% (inactive).

Take `CSC1=NNC(SC)=NN1`: the growth inhibition is 44% (inactive).

In the case of `Cc1c(Cl)ccc2c1S(=O)(=O)c1cccc(Cl)c1-2`, the growth inhibition is 100% (active).

For `[O-][n+]1c2ccc(O)cc2nc2ccc(Cl)cc21`, the growth inhibition is -24% (inactive).

Take `COc1ccc2ccc3ccccc3c2c1C=O`: the growth inhibition was 14% (inactive).

`Nc1ccc2c(c1)C(=O)c1cccc(N)c1C2=O`: the growth inhibition is 18% (inactive).

As to `O=C(c1ccc(Cl)cc1Cl)C(Cl)Cl`, the growth inhibition is 34% (inactive).

In the case of `COc1cc(C(=O)/C=C/c2ccccc2O)ccc1O`, the growth inhibition is 79% (active).

Turning to `O=Cc1cccc2ccc3ccccc3c12`, the growth inhibition is -91% (inactive).

With `O=C(Nc1ccc(Cl)cc1)OCC#CCCl`, the growth inhibition is 9% (inactive).

With `Cn1ccnc1Oc1ccc(Cl)cc1`, the growth inhibition is -131% (inactive).

Take `c1ccc2c(c1)C(=NCCCN1CCCCCC1)c1cccn1-2`: the growth inhibition is -2% (inactive).

For `C/C(=N\O)C1CC2C=C(C#N)C1N(Cc1ccccc1)C2` (stereo not drawn), the growth inhibition was 0% (inactive).

For `O=[N+]([O-])C(=C(Sc1ccccc1)Sc1ccccc1)C(Cl)=C(Cl)Cl`, the growth inhibition was 12% (inactive).

As for `CCCCCCCCCC/C=C\C(=O)O`, the growth inhibition is 37% (inactive).

For `COc1ccc(N=C2C(=O)Nc3ccc(Br)cc32)cc1`, the growth inhibition is 47% (inactive).

Turning to `COc1ccccc1C(=O)OCC1CCCN2CCCCC12` (stereo not drawn), the growth inhibition is 60% (inactive).

For the compound `CC(C)(Br)C(=O)/C=C/c1ccc(Cl)c(Cl)c1`, the growth inhibition is 27% (inactive).

`Nc1ccccc1CC(O)C(=O)O` (stereo not drawn): the growth inhibition was 0% (inactive).

Consider `CC(=O)N/N=C/C(C)(C)C(C)(C)/C=N/NC(C)=O`, for which the growth inhibition is 11% (inactive).

As for `CN(C)c1nc2sc3c(c2c(=O)o1)CCCC3`, the growth inhibition was -9% (inactive).

On to `CC(C)OC(=O)Oc1ccccc1OC(=O)OC(C)C`, for which the growth inhibition is -20% (inactive).

With `Cc1ccc(N)c(S)c1`, the growth inhibition was 20% (inactive).

Regarding `O=C(O)c1ccccc1NC(=S)c1ccccc1`, the growth inhibition is 43% (inactive).

Regarding `COC(=O)c1ccc(NCC2=CC(=O)C=CC2=O)cc1O`, the growth inhibition was 0% (inactive).

For `NC(N)=N/N=C\c1c2ccccc2cc2ccccc12`, the growth inhibition was 29% (inactive).

Regarding `COC(=O)CSSCc1ccc([N+](=O)[O-])cc1`, the growth inhibition was 69% (inactive).

Consider `CCS(=O)(=O)c1ccc(/C=C/C=N/NC(=S)NCC(C)C)cc1`, for which the growth inhibition was 8% (inactive).

`N#CC(C(=O)Nc1ccccc1)C1=C(Cl)C(=O)c2ccccc2C1=O` (stereo not drawn): the growth inhibition was 64% (inactive).

Take `C[C@H](CCC(=O)NN)[C@H]1CC[C@H]2[C@@H]3CC[C@@H]4C[C@H](O)CC[C@]4(C)[C@H]3CC[C@]12C`: the growth inhibition was 21% (inactive).

As to `CC[n+]1ccc2c(C)c3[nH]c4ccc(O)cc4c3c(C)c2c1`, the growth inhibition is 5% (inactive).

The same test, now with this note: S. cerevisiae mlh1 rad18 strain growth inhibition; at 50.0 µM (retest, dose inferred, filed as 5.0); hits give high values.
With `CCCc1cc(C(=O)OCC)cc(CCC)c1O`, the growth inhibition is 7% (inactive).

Turning to `CC(C)[N+]([O-])(CCCNc1c2ccccc2nc2cccc([N+](=O)[O-])c12)C(C)C`, the growth inhibition was 98% (active).

For the compound `COc1cc2c3c(cccc3c1)C(=O)N(CCN(C)C)C2=O`, the growth inhibition was 55% (inactive).

Take `NC(=O)NN=C(CS)CS`: the growth inhibition was 47% (inactive).

Take `Cc1ccc(NC(=O)/C(Cl)=C(\Cl)C(=O)O)cc1C`: the growth inhibition was 99% (active).

For the compound `CCN(CC)CC[n+]1ccc2c(C)c3[nH]c4ccc(O)cc4c3c(C)c2c1`, the growth inhibition was 19% (inactive).

Turning to `CC(CC(C)(C)[N+](C)(C)C)[N+](C)(C)C` (stereo not drawn), the growth inhibition is 97% (active).

With `COc1ccc(OC)c2cc3ccccc3cc12`, the growth inhibition is 81% (active).

Turning to `Nc1ncncc1C(C1=C(O)COC1=O)C1=C(O)COC1=O`, the growth inhibition was 57% (inactive).

Consider `CSC1=NNC(SC)=NN1`, for which the growth inhibition was 35% (inactive).

Take `Cc1c(Cl)ccc2c1S(=O)(=O)c1cccc(Cl)c1-2`: the growth inhibition was 100% (active).

Take `[O-][n+]1c2ccc(O)cc2nc2ccc(Cl)cc21`: the growth inhibition is 53% (inactive).

For the compound `COc1ccc2ccc3ccccc3c2c1C=O`, the growth inhibition was 89% (active).

`Nc1ccc2c(c1)C(=O)c1cccc(N)c1C2=O`: the growth inhibition was 93% (active).

Turning to `O=C(c1ccc(Cl)cc1Cl)C(Cl)Cl`, the growth inhibition is 75% (active).

With `COc1cc(C(=O)/C=C/c2ccccc2O)ccc1O`, the growth inhibition is 98% (active).

`O=Cc1cccc2ccc3ccccc3c12`: the growth inhibition was 82% (active).

Regarding `O=C(Nc1ccc(Cl)cc1)OCC#CCCl`, the growth inhibition is 46% (inactive).

Regarding `Cn1ccnc1Oc1ccc(Cl)cc1`, the growth inhibition was 74% (active).

As for `c1ccc2c(c1)C(=NCCCN1CCCCCC1)c1cccn1-2`, the growth inhibition is -2% (inactive).

Take `C/C(=N\O)C1CC2C=C(C#N)C1N(Cc1ccccc1)C2` (stereo not drawn): the growth inhibition was 62% (inactive).

`O=[N+]([O-])C(=C(Sc1ccccc1)Sc1ccccc1)C(Cl)=C(Cl)Cl`: the growth inhibition is 71% (active).

As for `CCCCCCCCCC/C=C\C(=O)O`, the growth inhibition is 69% (inactive).

As to `COc1ccc(N=C2C(=O)Nc3ccc(Br)cc32)cc1`, the growth inhibition was 55% (inactive).

As for `COc1ccccc1C(=O)OCC1CCCN2CCCCC12` (stereo not drawn), the growth inhibition was 99% (active).

Take `CC(C)(Br)C(=O)/C=C/c1ccc(Cl)c(Cl)c1`: the growth inhibition is 78% (active).

Consider `Nc1ccccc1CC(O)C(=O)O` (stereo not drawn), for which the growth inhibition is 94% (active).

Regarding `CC(=O)N/N=C/C(C)(C)C(C)(C)/C=N/NC(C)=O`, the growth inhibition was 82% (active).

In the case of `CN(C)c1nc2sc3c(c2c(=O)o1)CCCC3`, the growth inhibition is 90% (active).

On to `CC(C)OC(=O)Oc1ccccc1OC(=O)OC(C)C`, for which the growth inhibition was -7% (inactive).

On to `Cc1ccc(N)c(S)c1`, for which the growth inhibition was 95% (active).

`O=C(O)c1ccccc1NC(=S)c1ccccc1`: the growth inhibition is 99% (active).

With `COC(=O)c1ccc(NCC2=CC(=O)C=CC2=O)cc1O`, the growth inhibition is 93% (active).

As for `NC(N)=N/N=C\c1c2ccccc2cc2ccccc12`, the growth inhibition was 81% (active).

`COC(=O)CSSCc1ccc([N+](=O)[O-])cc1`: the growth inhibition was 98% (active).

Consider `CCS(=O)(=O)c1ccc(/C=C/C=N/NC(=S)NCC(C)C)cc1`, for which the growth inhibition is 43% (inactive).

For `N#CC(C(=O)Nc1ccccc1)C1=C(Cl)C(=O)c2ccccc2C1=O` (stereo not drawn), the growth inhibition is 98% (active).

`C[C@H](CCC(=O)NN)[C@H]1CC[C@H]2[C@@H]3CC[C@@H]4C[C@H](O)CC[C@]4(C)[C@H]3CC[C@]12C`: the growth inhibition is 44% (inactive).

For the compound `CC[n+]1ccc2c(C)c3[nH]c4ccc(O)cc4c3c(C)c2c1`, the growth inhibition was 30% (inactive).

(Values after PubChem BioAssay (NCI).)
